Holding throughout (experiment): PBM; 200 nM protein, PBS
Holding throughout (conditions): dsDNA, one strand shown

For assay [1], the target named is T1, SIX6 (Homo sapiens, UniProt O95475 114-200, L167I).
T1 sequence: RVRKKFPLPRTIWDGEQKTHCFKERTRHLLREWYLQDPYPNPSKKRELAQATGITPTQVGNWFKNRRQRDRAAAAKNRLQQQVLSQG

Assay [2] concerns the target T2, SIX6 (Homo sapiens, UniProt O95475 114-200, L143V).
T2 sequence: T1 sequence with L30V, I54L

The target in assay [3] is T3, SIX6 (Homo sapiens, UniProt O95475 114-200, H141N).
T3 sequence: T1 sequence with H28N, I54L

For assay [4], the target named is T4, SIX6 (Homo sapiens, UniProt O95475 114-200, T165P).
T4 sequence: T1 sequence with T52P, I54L

Assay [5] has as its target T5, SIX6 (Homo sapiens, UniProt O95475 114-200, L167M).
T5 sequence: T1 sequence with I54M

Assay [6] deals with T6, SIX6 (Homo sapiens, UniProt O95475 114-200, L143M).
T6 sequence: T1 sequence with L30M, I54L

The target in assay [7] is T7, SIX6 (Homo sapiens, UniProt O95475 114-200, L143I).
T7 sequence: T1 sequence with L30I, I54L

Assay [8] has as its target T8, SIX6 (Homo sapiens, UniProt O95475 114-200, T165G).
T8 sequence: T1 sequence with T52G, I54L

Assay [9] addresses T9, SIX6 (Homo sapiens, UniProt O95475 114-200, T139Q).
T9 sequence: T1 sequence with T26Q, I54L

The target of assay [10] is T10, SIX6 (Homo sapiens, UniProt O95475 114-200, T165A).
T10 sequence: T1 sequence with T52A, I54L

Assay [11] addresses T11, SIX6 (Homo sapiens, UniProt O95475 114-200, L167V).
T11 sequence: T1 sequence with I54V

Assay [12] addresses T12, SIX6 (Homo sapiens, UniProt O95475 114-200).
T12 sequence: T1 sequence with I54L

For assay [13], the target named is T13, SIX6 (Homo sapiens, UniProt O95475 114-200, T165I).
T13 sequence: T1 sequence with T52I, I54L

For assay [14], the target named is NKX3-2 (Homo sapiens, UniProt P78367 192-278, P234S).
Chain of NKX3-2 (Homo sapiens, UniProt P78367 192-278, P234S) (P78367 192-278 P234S): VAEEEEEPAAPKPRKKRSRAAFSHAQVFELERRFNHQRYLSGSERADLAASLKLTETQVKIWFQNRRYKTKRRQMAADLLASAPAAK
The target in assay [15] is NKX3-2 (Homo sapiens, UniProt P78367 192-278).
Chain of NKX3-2 (Homo sapiens, UniProt P78367 192-278) (P78367 192-278): as the sequence (P78367 192-278 P234S) above, with S43P counted along it

Numbering of substitutions follows the chain as printed.

Consider TGATATCA, for which the binding signal with SIX6 [1] was 11.6 upbm affinity estimate (log intensity, higher = more binding, comparable within an allelic series); in the assay with SIX6 [2], 10.5 upbm affinity estimate (log intensity, higher = more binding, comparable within an allelic series); with SIX6 [3] it was 11.6 upbm affinity estimate (log intensity, higher = more binding, comparable within an allelic series); with SIX6 [4], 9.86 upbm affinity estimate (log intensity, higher = more binding, comparable within an allelic series); with SIX6 [5], 11 upbm affinity estimate (log intensity, higher = more binding, comparable within an allelic series); with SIX6 [6], 11.4 upbm affinity estimate (log intensity, higher = more binding, comparable within an allelic series). The binding signal was 10.5 upbm affinity estimate (log intensity, higher = more binding, comparable within an allelic series) with SIX6 [7]; 11.6 upbm affinity estimate (log intensity, higher = more binding, comparable within an allelic series) with SIX6 [8]; 11.6 upbm affinity estimate (log intensity, higher = more binding, comparable within an allelic series) with SIX6 [9]; 11.6 upbm affinity estimate (log intensity, higher = more binding, comparable within an allelic series) with SIX6 [10]; 11.6 upbm affinity estimate (log intensity, higher = more binding, comparable within an allelic series) in the assay with SIX6 [11]; 11.3 upbm affinity estimate (log intensity, higher = more binding, comparable within an allelic series) in the assay with SIX6 [12]. Besides, the binding signal with SIX6 [13] was 11.4 upbm affinity estimate (log intensity, higher = more binding, comparable within an allelic series).

Regarding AAGGCCGC, the binding signal is 8.93 upbm affinity estimate (log intensity, higher = more binding, comparable within an allelic series) with SIX6 [1]; 8.99 upbm affinity estimate (log intensity, higher = more binding, comparable within an allelic series) with SIX6 [2]; 8.93 upbm affinity estimate (log intensity, higher = more binding, comparable within an allelic series) with SIX6 [3]; 8.98 upbm affinity estimate (log intensity, higher = more binding, comparable within an allelic series) with SIX6 [4]; 8.92 upbm affinity estimate (log intensity, higher = more binding, comparable within an allelic series) with SIX6 [5]; 8.92 upbm affinity estimate (log intensity, higher = more binding, comparable within an allelic series) with SIX6 [6]. Further, the binding signal in the assay with SIX6 [7] was 8.97 upbm affinity estimate (log intensity, higher = more binding, comparable within an allelic series); with SIX6 [8] it was 8.93 upbm affinity estimate (log intensity, higher = more binding, comparable within an allelic series); with SIX6 [9], 8.96 upbm affinity estimate (log intensity, higher = more binding, comparable within an allelic series); with SIX6 [10], 8.9 upbm affinity estimate (log intensity, higher = more binding, comparable within an allelic series); in the assay with SIX6 [11], 8.89 upbm affinity estimate (log intensity, higher = more binding, comparable within an allelic series); with SIX6 [12], 8.92 upbm affinity estimate (log intensity, higher = more binding, comparable within an allelic series). Moreover, the binding signal in the assay with SIX6 [13] is 8.95 upbm affinity estimate (log intensity, higher = more binding, comparable within an allelic series); with NKX3-2 [14], 10.5 upbm affinity estimate (log intensity, higher = more binding, comparable within an allelic series); in the assay with NKX3-2 [15], 10.6 upbm affinity estimate (log intensity, higher = more binding, comparable within an allelic series).

As to GGTGTCAA, the binding signal with SIX6 [1] is 10.4 upbm affinity estimate (log intensity, higher = more binding, comparable within an allelic series); with SIX6 [4] it was 9.33 upbm affinity estimate (log intensity, higher = more binding, comparable within an allelic series); in the assay with SIX6 [5] it was 9.85 upbm affinity estimate (log intensity, higher = more binding, comparable within an allelic series); with SIX6 [8], 11.1 upbm affinity estimate (log intensity, higher = more binding, comparable within an allelic series); with SIX6 [10], 11.1 upbm affinity estimate (log intensity, higher = more binding, comparable within an allelic series).

For AGAATATC, the binding signal with SIX6 [1] was 10.5 upbm affinity estimate (log intensity, higher = more binding, comparable within an allelic series); in the assay with SIX6 [3], 10.3 upbm affinity estimate (log intensity, higher = more binding, comparable within an allelic series); with SIX6 [4], 9.77 upbm affinity estimate (log intensity, higher = more binding, comparable within an allelic series); with SIX6 [5], 10.4 upbm affinity estimate (log intensity, higher = more binding, comparable within an allelic series); with SIX6 [6], 10.5 upbm affinity estimate (log intensity, higher = more binding, comparable within an allelic series); in the assay with SIX6 [7], 9.98 upbm affinity estimate (log intensity, higher = more binding, comparable within an allelic series). Besides, the binding signal is 10.5 upbm affinity estimate (log intensity, higher = more binding, comparable within an allelic series) in the assay with SIX6 [8]; 10.5 upbm affinity estimate (log intensity, higher = more binding, comparable within an allelic series) in the assay with SIX6 [9]; 10.4 upbm affinity estimate (log intensity, higher = more binding, comparable within an allelic series) with SIX6 [10]; 10.3 upbm affinity estimate (log intensity, higher = more binding, comparable within an allelic series) in the assay with SIX6 [11]; 10.3 upbm affinity estimate (log intensity, higher = more binding, comparable within an allelic series) with SIX6 [12]; 10.3 upbm affinity estimate (log intensity, higher = more binding, comparable within an allelic series) in the assay with SIX6 [13].

For the sequence ATACAGAT, the binding signal with SIX6 [1] is 10.7 upbm affinity estimate (log intensity, higher = more binding, comparable within an allelic series); with SIX6 [3], 10.6 upbm affinity estimate (log intensity, higher = more binding, comparable within an allelic series); with SIX6 [4], 10 upbm affinity estimate (log intensity, higher = more binding, comparable within an allelic series); in the assay with SIX6 [5] it was 10.5 upbm affinity estimate (log intensity, higher = more binding, comparable within an allelic series); with SIX6 [6], 10.7 upbm affinity estimate (log intensity, higher = more binding, comparable within an allelic series); with SIX6 [7], 10.3 upbm affinity estimate (log intensity, higher = more binding, comparable within an allelic series). For the same sequence, the binding signal with SIX6 [8] is 10.7 upbm affinity estimate (log intensity, higher = more binding, comparable within an allelic series); with SIX6 [9], 10.8 upbm affinity estimate (log intensity, higher = more binding, comparable within an allelic series); in the assay with SIX6 [10] it was 10.5 upbm affinity estimate (log intensity, higher = more binding, comparable within an allelic series); with SIX6 [11], 10.5 upbm affinity estimate (log intensity, higher = more binding, comparable within an allelic series); in the assay with SIX6 [12], 10.6 upbm affinity estimate (log intensity, higher = more binding, comparable within an allelic series); with SIX6 [13], 10.5 upbm affinity estimate (log intensity, higher = more binding, comparable within an allelic series).

Consider GATATACA, for which the binding signal is 11.1 upbm affinity estimate (log intensity, higher = more binding, comparable within an allelic series) with SIX6 [1]; 10.9 upbm affinity estimate (log intensity, higher = more binding, comparable within an allelic series) with SIX6 [5]; 10.4 upbm affinity estimate (log intensity, higher = more binding, comparable within an allelic series) with SIX6 [7]; 10.9 upbm affinity estimate (log intensity, higher = more binding, comparable within an allelic series) in the assay with SIX6 [13].

Regarding ATTATCCG, the binding signal is 10.4 upbm affinity estimate (log intensity, higher = more binding, comparable within an allelic series) in the assay with SIX6 [1]; 10.3 upbm affinity estimate (log intensity, higher = more binding, comparable within an allelic series) with SIX6 [3]; 9.7 upbm affinity estimate (log intensity, higher = more binding, comparable within an allelic series) with SIX6 [4]; 10.2 upbm affinity estimate (log intensity, higher = more binding, comparable within an allelic series) with SIX6 [5]; 10.3 upbm affinity estimate (log intensity, higher = more binding, comparable within an allelic series) with SIX6 [6]; 9.95 upbm affinity estimate (log intensity, higher = more binding, comparable within an allelic series) in the assay with SIX6 [7]. The binding signal was 10.2 upbm affinity estimate (log intensity, higher = more binding, comparable within an allelic series) with SIX6 [8]; 10.4 upbm affinity estimate (log intensity, higher = more binding, comparable within an allelic series) with SIX6 [9]; 10.2 upbm affinity estimate (log intensity, higher = more binding, comparable within an allelic series) with SIX6 [10]; 10.2 upbm affinity estimate (log intensity, higher = more binding, comparable within an allelic series) with SIX6 [11]; 10.3 upbm affinity estimate (log intensity, higher = more binding, comparable within an allelic series) with SIX6 [12]; 10.2 upbm affinity estimate (log intensity, higher = more binding, comparable within an allelic series) in the assay with SIX6 [13].

AGTTGTAT: the binding signal with SIX6 [1] was 10.2 upbm affinity estimate (log intensity, higher = more binding, comparable within an allelic series); with SIX6 [3] it was 10.2 upbm affinity estimate (log intensity, higher = more binding, comparable within an allelic series); in the assay with SIX6 [5], 10.1 upbm affinity estimate (log intensity, higher = more binding, comparable within an allelic series); with SIX6 [12], 10.3 upbm affinity estimate (log intensity, higher = more binding, comparable within an allelic series); with SIX6 [13], 10.2 upbm affinity estimate (log intensity, higher = more binding, comparable within an allelic series).

On to TATAACCA, for which the binding signal with SIX6 [1] was 10.1 upbm affinity estimate (log intensity, higher = more binding, comparable within an allelic series); in the assay with SIX6 [3], 10.1 upbm affinity estimate (log intensity, higher = more binding, comparable within an allelic series); with SIX6 [5] it was 10.2 upbm affinity estimate (log intensity, higher = more binding, comparable within an allelic series); in the assay with SIX6 [8], 10.2 upbm affinity estimate (log intensity, higher = more binding, comparable within an allelic series); with SIX6 [12] it was 10.1 upbm affinity estimate (log intensity, higher = more binding, comparable within an allelic series).

Consider AAGTATCT, for which the binding signal with SIX6 [1] is 10.5 upbm affinity estimate (log intensity, higher = more binding, comparable within an allelic series); with SIX6 [3], 10.4 upbm affinity estimate (log intensity, higher = more binding, comparable within an allelic series); with SIX6 [5], 10.2 upbm affinity estimate (log intensity, higher = more binding, comparable within an allelic series); with SIX6 [6], 10.4 upbm affinity estimate (log intensity, higher = more binding, comparable within an allelic series); in the assay with SIX6 [7] it was 9.98 upbm affinity estimate (log intensity, higher = more binding, comparable within an allelic series); in the assay with SIX6 [8], 10.4 upbm affinity estimate (log intensity, higher = more binding, comparable within an allelic series). Moreover, the binding signal with SIX6 [9] is 10.6 upbm affinity estimate (log intensity, higher = more binding, comparable within an allelic series); with SIX6 [10], 10.4 upbm affinity estimate (log intensity, higher = more binding, comparable within an allelic series); in the assay with SIX6 [11], 10.3 upbm affinity estimate (log intensity, higher = more binding, comparable within an allelic series); in the assay with SIX6 [12], 10.3 upbm affinity estimate (log intensity, higher = more binding, comparable within an allelic series); with SIX6 [13] it was 10.3 upbm affinity estimate (log intensity, higher = more binding, comparable within an allelic series).

ACGGATCC: the binding signal is 10.2 upbm affinity estimate (log intensity, higher = more binding, comparable within an allelic series) in the assay with SIX6 [1]; 9.67 upbm affinity estimate (log intensity, higher = more binding, comparable within an allelic series) in the assay with SIX6 [2]; 10.1 upbm affinity estimate (log intensity, higher = more binding, comparable within an allelic series) with SIX6 [3]; 9.26 upbm affinity estimate (log intensity, higher = more binding, comparable within an allelic series) with SIX6 [4]; 10.5 upbm affinity estimate (log intensity, higher = more binding, comparable within an allelic series) in the assay with SIX6 [9]; 10 upbm affinity estimate (log intensity, higher = more binding, comparable within an allelic series) with SIX6 [11]. Further, the binding signal with SIX6 [12] was 10.2 upbm affinity estimate (log intensity, higher = more binding, comparable within an allelic series).

Regarding GATCTTCA, the binding signal in the assay with SIX6 [1] was 10.3 upbm affinity estimate (log intensity, higher = more binding, comparable within an allelic series); with SIX6 [3] it was 10.3 upbm affinity estimate (log intensity, higher = more binding, comparable within an allelic series); in the assay with SIX6 [4], 9.68 upbm affinity estimate (log intensity, higher = more binding, comparable within an allelic series); with SIX6 [8] it was 10.3 upbm affinity estimate (log intensity, higher = more binding, comparable within an allelic series); with SIX6 [9], 10.4 upbm affinity estimate (log intensity, higher = more binding, comparable within an allelic series); with SIX6 [11], 10.2 upbm affinity estimate (log intensity, higher = more binding, comparable within an allelic series). For the same sequence, in the assay with SIX6 [12], the binding signal was 10.3 upbm affinity estimate (log intensity, higher = more binding, comparable within an allelic series).
